mIDH1 inhibitor: qHTS for Inhibitors of mutant isocitrate dehydrogenase 1 (IDH1): qHTS; IDH1-R132H enzyme, NADPH consumption, diaphorase/resazurin fluorescence; Isocitrate dehydrogenase [NADP] cytoplasmic (Homo sapiens), O75874; Potency, µM (doses to about 76.6 µM), usual class: inhibitors; 0.093% of 390,000 active; further: nearly all actives have a fitted effect of over 65% in size
Target sequence (O75874 whole entry R132H, stated change not applied): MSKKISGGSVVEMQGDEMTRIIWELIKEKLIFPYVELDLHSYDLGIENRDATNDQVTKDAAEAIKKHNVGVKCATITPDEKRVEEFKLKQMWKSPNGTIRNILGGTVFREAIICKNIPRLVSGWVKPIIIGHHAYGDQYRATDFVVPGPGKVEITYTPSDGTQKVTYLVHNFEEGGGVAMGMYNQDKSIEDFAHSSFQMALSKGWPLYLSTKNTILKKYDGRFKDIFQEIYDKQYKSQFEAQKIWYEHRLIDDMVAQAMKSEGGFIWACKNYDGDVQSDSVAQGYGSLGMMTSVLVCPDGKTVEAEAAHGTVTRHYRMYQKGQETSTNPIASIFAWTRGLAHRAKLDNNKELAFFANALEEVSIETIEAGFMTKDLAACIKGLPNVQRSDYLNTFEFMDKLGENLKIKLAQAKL
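IDH1-R132H (0.5 ug/mL) preincubated 30 min with compound, then NADPH (0.016 mM) and alpha-KG (2 mM) added; 80 min at RT, pH 7.5. Remaining NADPH coupled via diaphorase/resazurin to fluorescence (540/590 nm); concentration-response curves normalized to no-enzyme control.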
Nrf2 activator: qHTS of Nrf2 Activators; Potency, µM (titrated, usually from 46.1 µM), actives largely listed as activators; AREc32 ARE-luciferase reporter (MCF7-derived line), luminescence, 24 h; 0.31% of 410,000 active; AID 624171, 2012; further: nearly all actives have a fitted effect of over 65% in size
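Quantitative high-throughput format: AREc32 reporter cells, 1000 per well, received compound by pin transfer and were incubated 24 hr at 37 deg C, 5% CO2, before Steady-Glo luminescence detection.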
Nrf2 inh: Nrf2 qHTS screen for inhibitors | A549 ARE-Fluc reporter, luciferase luminescence, 18-24 h | Potency, µM (doses to about 46 µM), most hits filed as inhibitors | 2.1% of 360,000 active; further: nearly all actives have a fitted effect of over 60% in size
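Nrf2 activity is the BugLite luminescence, read 15 min after reagent at room temperature, following CellTiter-Fluor cytotoxicity readout (30 min, 37C). Compound titrations were applied for 18-24 h to 5000 A549 ARE_Fluc cells/well in 5% FBS OPTI-MEM.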
A549 viability: Nrf2 qHTS screen for inhibitors: counterscreen for cytotoxicity | A549 ARE-Fluc cells, CellTiter-Fluor viability, 18-24 h | AID 504648, 2011 | Potency, µM (highest dose often 46 µM), most hits filed as inhibitors | 0.16% of 390,000 active
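A549 ARE_Fluc cells in 5% FBS OPTI-MEM were exposed to compounds in concentration-response for 18-24 h at 37 deg C. Viability was read by CellTiter-Fluor fluorescence (Ex 405/Em 525) after 30 min, before the luciferase read.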
ELG1 DNA repair: qHTS screen for small molecules that inhibit ELG1-dependent DNA repair in human embryonic kidney (HEK293T) cells expressing luciferase-tagged ELG1. HEK293T ELG1-luciferase reporter, luminescence, 16 h; DNA damage induced by 5-fluorouridine. Potency, µM (top dose mostly 46.1 µM), most hits filed as inhibitors. 2.3% of 330,000 active; further: nearly all actives have a fitted effect of over 55% in size
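Reporter activity after DNA damage by 5-fluorouridine is monitored. Compound-treated cells incubate 16 hr at 37 °C, then ONE-Glo is added for 30 min before luminescence reading.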
Numbers stand for hits; . = inactive; ? = inconclusive; / = not tested or not shown; [ ] = remark or other dose. Sampled rows, rich in hits. Any-hit rate of the full collection: about 3.8%. The call rests on the fitted dose curve; in most records, active means well fitted curve in the direction sought with a large enough effect; inconclusive means small, poorly fitted or top-dose-only effect, or another doubt; inactive means no such curve, though single readings can be large; an effect the other way counts as inactive or inconclusive.

SMILES	mIDH1 inhibitor	Nrf2 activator	Nrf2 inh	A549 viability	ELG1 DNA repair
NC(=O)C1CCN(C(=O)COc2ccc3c(c2)oc(=O)c2ccccc23)CC1	.	.	.	.	.
O=C1/C(=C/c2cccs2)N=C(c2cccs2)N1Nc1ccccc1	.	.	?	?	?
Oc1ccc(Oc2ccc3c(C(F)(F)F)cc(C(F)(F)F)nc3n2)cc1	.	.	?	.	18µM
C/C=C1\COC(C(=O)NCc2ccccn2)(C(F)(F)F)C=C1C=C(C)C (stereo not given)	/	/	.	.	/
COc1ccccc1OCC(=O)Nc1ccc(CSc2ccccc2)cc1C	.	.	10µM	.	.
O=C(COc1ccccc1)N1CCCC1	.	.	.	.	.
CCOC(=O)N1CCC(NC(=O)c2cc3cc4cc(OC)ccc4nc3o2)CC1	.	.	.	.	23µM
CCOC(=O)c1c(-c2ccc(OC)cc2)csc1NC(=O)CSc1ncnc2sccc12	.	.	15µM	.	?
COc1nc(C#N)nc(N2CCCCC2)n1	/	/	.	.	/
CC(C)CNC(=S)N1CCN(c2nc(-c3ccc(Cl)cc3)cs2)CC1	.	.	18.4µM	.	?
N#CC1=C(N)N2C(=C(C#N)C1c1ccccc1)Sc1ccccc12 (stereo not given)	/	/	/	/	.
O=C(NCCNCCO)c1c(O)c2cccc3c2n(c1=O)CCC3	.	.	.	.	6.5µM
Cc1ccc(C)c(Nc2nc3c(S(=O)(=O)c4ccc(C(C)C)cc4)nnn3c3ccsc23)c1	?	.	16.4µM	?	/
CCn1c(SCC(=O)N2CCN(c3ccccc3)CC2)nnc1-c1ccoc1C	.	.	.	.	16.4µM
CCc1ccc2c(CN3CCN(S(=O)(=O)c4cccs4)CC3)cc(=O)oc2c1	.	.	?	.	?
Cn1cc([N+](=O)[O-])c(C(=O)Nc2cc(Oc3cccnc3)cc([N+](=O)[O-])c2)n1	.	?	?	.	3.16µM
COc1ccc(-c2nc3ccccn3c2NCc2ccc3c(c2)OCO3)cc1	.	.	.	.	?
O=C1NC[C@@H](CCCCN2C[C@H](Cc3ccccc3)N(CCc3ccc(O)cc3)C(=O)C2=O)N(Cc2ccccc2)C1=O	/	.	/	/	/
NC(=O)Cn1c(=O)n(CCCCCC(=O)NCc2ccccc2)c(=O)c2sccc21	/	.	.	.	/
CCOC(=O)N1CCC(NC(=O)c2cc3c(-c4ccc(OC)c(OC)c4)nn(C)c3s2)CC1	.	.	?	.	7.3µM
COc1ccc2[nH]c3c(=O)n(Cc4ccc(C(=O)N5CCC(C(N)=O)CC5)cc4)c(=S)[nH]c3c2c1	.	.	.	.	8.2µM
CC1Cc2ccccc2N1C(=O)C1CCCN(S(=O)(=O)c2cccc3cccnc23)C1 (stereo not given)	.	.	?	.	20.6µM
CC[N+](C)(CC)CCC(c1ccccc1)C1CCCCC1 (stereo not given)	.	.[9.22 µM]	.	.	.
CC(=O)N1CCc2c(sc3c2c(=O)n(Cc2ccccc2)c(=O)n3Cc2ccccc2Cl)C1	.	.	18.4µM	?	/
Cc1ccc(NC(=O)CSc2nc3ccccc3c(=O)n2CCCC(=O)N2CCCC2)cc1	.	.	.	.	.
SMILES	mIDH1 inhibitor	Nrf2 activator	Nrf2 inh	A549 viability	ELG1 DNA repair
Cc1ccc(-c2nnc(N3CCCCC3)c3ccccc23)cc1	.	.	.	.	.
CC1(C)Cc2ccccc2C(/C(=N/O)C(N)=O)=N1	.	.	.	.	?
Cc1ccc(SCc2ccc(C(=O)Nc3cc([N+](=O)[O-])ccc3C)cc2)cc1	.	.	14.6µM	.	.
NC(=S)N/N=C/c1c(O)ccc2ccccc12	.	.	.	.	13µM
O=C1c2cccc3cccc(c23)C(=O)N1CC1CCN(CC(O)COc2ccc3ccccc3c2)CC1 (stereo not given)	.	.	?	?	?
CNc1c(C(=O)O)ccc2c1C(=O)c1ccccc1C2=O	.	.	?	18µM	.
CCOc1ccc(CCNC(=O)CSc2n[nH]c(N)n2)cc1OCC	.	.	.	.	.
O=C1C2CCCCN2C(=O)N1CCCCN1CCN(c2cccc(Br)c2)CC1 (stereo not given)	.	.	.	.	.
CNC[C@@H]1Oc2cc(Br)ccc2S(=O)(=O)N([C@@H](C)CO)C[C@@H]1C	.	.	/	/	/
O=C(/C=C/c1ccc(O)cc1)c1ccc(NC2=C(N3CCCCC3)C(=O)c3ccccc3C2=O)cc1	.	.	15µM	?	.
Oc1c(Br)cc(Br)cc1-c1nc2ccccc2s1	.	?	.	.	/
COc1cc(/C=N/Nc2nc3c(c(=O)n(C)c(=O)n3C)n2Cc2ccccc2)ccc1OC(=O)c1ccco1	.	.	?	?	18.4µM
O=c1oc2ccccc2cc1-c1nc(-c2cccs2)cs1	.	2.51µM	/	.	?
Cc1cc(C)cc(NC(=O)Nc2ccc3c(c2)N(C)C(=O)CS3)c1	.	.	?	.	?
O=C(CSc1nnnn1-c1ccc2c(c1)OCCO2)Nc1nc2c(s1)CCCC2	.	.	13µM	?	20.6µM
CN1CCN(c2nnc(-c3ccc(F)cc3)c3ccccc23)CC1	.	.	.	.	.
COc1ccc(OCC(=O)Nc2ccc3c(c2)nc(CCN2CCN(c4ccccn4)CC2)n3C)cc1	.	.	/	/	/
CN1CCN(C(=O)Cn2c(-c3cccs3)cc3cc(Cl)ccc32)CC1	.	.	.	.	/
COc1ccccc1CNC(=O)COC(=O)c1n[nH]c2ccccc12	.	.	?	.	?
CC1=C(C(=O)N2CCCCCC2)CC(CC(=O)NC2CCCC2)C(=O)N1CCC1=CCCCC1 (stereo not given)	/	.	/	/	/
CCN(CC)c1ccc(/C=N/NC(=O)CNC(=O)C2COc3ccccc3O2)c(O)c1 (stereo not given)	.	.	23.1µM	.	?
CN(CC(=O)Nc1cccc(F)c1)C(=O)c1ccccc1Sc1ccccc1C#N	.	.	?	.	16µM
O=C(Nc1ccccn1)c1cc(-c2cccnc2)nc2ccc(Br)cc12	.	.	?	.	?
Cc1ccc(C(=O)NC(=S)Nc2cccc(NC(=O)c3ccccc3Cl)c2)cc1[N+](=O)[O-]	.	.	.	.	18µM
Cc1cc(C)c(S(=O)(=O)N2CCN(CCN3C(=O)c4cccc5cccc(c45)C3=O)CC2)cc1[N+](=O)[O-]	/	/	/	/	3.7µM
Cc1ccc(OCC(=O)Nc2ccc(N3CCN(C(=O)c4ccco4)CC3)cc2)cc1	.	.	21µM	.	?
COc1ccc(-c2nnc(N(C)C(=O)c3ccco3)s2)cc1OC	.	.	.	.	?
CN(C)CCCNc1cc(N2CCN(C3CCCCC3)CC2)c2noc3c2c1C(=O)c1ccccc1-3	.	.	.	.	/
